This is part of a sample that, as a whole, favours compounds with a hit. Of some 79,000 tested, about 15% had one in any assay. A number with no mark means an inactive call. Activity calls are given as the source filed them. Cut-off read from the data, not from the text of the source: active = growth inhibition above about 70%; inactive = the rest.
Assays:
[1] = NCI Yeast Anticancer Drug Screen. Data for the wt1 strain (AID 149);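 note: 0% = growth of vehicle-treated wt1 cultures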; conditions: S. cerevisiae wt1 strain (SPY 50644) growth inhibition, stronger effect = higher value
Procedure, shortened: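 Vehicle-normalised growth inhibition; strain wt1; compound exposure.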

[2] = NCI Yeast Anticancer Drug Screen. Data for the rad50EPP+ strain (AID 151);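 note: 0% = growth of vehicle-treated control cultures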; conditions: S. cerevisiae rad50 mutant strain, stronger effect = higher value
Procedure, shortened: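 One strain with a rad50 alteration (rad50EPP+) was compound-treated, its growth then compared to that of vehicle controls.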

[3] = NCI Yeast Anticancer Drug Screen. Data for the rad50 strain (AID 155);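 note: 0% = growth of vehicle-only cultures of the same strain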; conditions: S. cerevisiae rad50 strain growth inhibition, stronger effect = higher value
Procedure, shortened: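 A DNA repair-deficient yeast mutant serves as the test organism; compound-induced growth inhibition is calculated against vehicle-treated cells.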

[4] = NCI Yeast Anticancer Drug Screen. Data for the mec2-1 strain (AID 157); conditions: S. cerevisiae mec2-1 strain, stronger effect = higher value
Procedure, shortened: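 Test agents were screened against the mec2-1 yeast strain, with defined DNA repair or cell cycle alteration. Growth was scored as inhibition against vehicle-only controls.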

[5] = NCI Yeast Anticancer Drug Screen. Data for the rad14 strain (AID 159);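 note: 0% = growth of vehicle-treated control cultures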; conditions: S. cerevisiae rad14 strain growth inhibition, stronger effect = higher value
Procedure, shortened: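 Vehicle-treated cultures served as the baseline for growth inhibition of a DNA repair-mutant yeast strain exposed to each compound.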

[6] = NCI Yeast Anticancer Drug Screen. Data for the sgs1 mgt1 strain (AID 161);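 note: 0% = growth of cultures given vehicle only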; conditions: S. cerevisiae sgs1 mgt1 strain, stronger effect = higher value
Procedure, shortened: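 Read-out: growth inhibition vs vehicle controls. Cells: mutant yeast strain deficient in DNA damage repair.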

[7] = NCI Yeast Anticancer Drug Screen. Data for the CLN2oe strain (AID 163);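 note: 0% = growth of vehicle-only control cultures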; conditions: S. cerevisiae CLN2oe strain, stronger effect = higher value
Procedure, shortened: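 Here, growth inhibition in a cell-cycle-altered yeast strain after compound exposure was quantified against vehicle control growth.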

[8] = NCI Yeast Anticancer Drug Screen. Data for the cln2 rad14 strain (AID 165);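 note: 0% = growth equal to vehicle treated cultures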; conditions: S. cerevisiae cln2 rad14 strain, stronger effect = higher value
Procedure, shortened: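 Growth of compound-exposed yeast (cln2 rad14 genotype) measured and expressed as inhibition relative to vehicle.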

[9] = NCI Yeast Anticancer Drug Screen. Data for the bub3 strain (AID 167); conditions: S. cerevisiae bub3 mutant strain, stronger effect = higher value
Procedure, shortened: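 Inhibition values come from growth of compound-treated mutant yeast normalised to vehicle-treated controls.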

[10] = NCI Yeast Anticancer Drug Screen. Data for the wt2 strain (AID 169);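 note: 0% = growth of vehicle-treated yeast cultures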; conditions: S. cerevisiae wt2 strain growth inhibition, stronger effect = higher value
Procedure, shortened: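 Genetically defined yeast strains from a DNA-repair/cell-cycle panel were used. Compound-exposed yeast growth was measured, and the inhibition was calculated relative to vehicle treatment.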

[11] = NCI Yeast Anticancer Drug Screen. Data for the mlh1 strain (AID 171);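 note: 0% = growth of vehicle-treated control cultures of the same strain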; conditions: S. cerevisiae mlh1 strain growth inhibition, stronger effect = higher value
Procedure, shortened: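 Here the genetically defined yeast mutant is grown with each compound, and the extent to which its growth falls below that of vehicle-exposed cells is reported.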

[12] = NCI Yeast Anticancer Drug Screen. Data for the sgs1 strain (AID 173);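 note: 0% = growth of vehicle-only control cultures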; conditions: S. cerevisiae sgs1 mutant, stronger effect = higher value
Procedure, shortened: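 Relative growth inhibition, referenced to vehicle, was determined in a yeast strain with a defined alteration affecting DNA damage repair or cell cycle control after compound exposure.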

[13] = NCI Yeast Anticancer Drug Screen. Data for the mlh1 rad18 strain (AID 175); conditions: S. cerevisiae mlh1 rad18 strain growth inhibition, stronger effect = higher value
Procedure, shortened: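 In this whole-cell yeast screen, a strain with altered DNA damage repair is challenged with compound, and its growth is measured against matched vehicle-treated controls.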

[14] = NCI Yeast Anticancer Drug Screen. Data for the rad18 strain (AID 177); conditions: S. cerevisiae rad18 mutant growth inhibition, stronger effect = higher value
Procedure, shortened: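 Screen uses a yeast strain with a defined lesion in DNA damage repair; compound effect is read as loss of growth compared to untreated vehicle cultures.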

[15] = at 5.0 µM (retest, dose inferred, filed as 0.5)
[16] = at 50.0 µM (retest, dose inferred, filed as 5.0)

## CCCCCCCCCCCCCCCCOCC(Cl)COP(=O)(O)OP(=O)(O)OCC1OC(n2cnc3c(N)ncnc32)C(O)C1O (stereo not drawn)
[1]; at 1.2 µM
  growth inhibition: 21%
[1]; at 3.7 µM
  growth inhibition: 35%
[1]; at 11.0 µM
  growth inhibition: 46%
[1]; at 33.0 µM
  growth inhibition: 54%
[1]; at 100.0 µM
  growth inhibition: 51%
[2]; at 1.2 µM
  growth inhibition: 20%
[2]; at 3.7 µM
  growth inhibition: 24%
[2]; at 11.0 µM
  growth inhibition: 43%
[2]; at 33.0 µM
  growth inhibition: 67%
[2]; at 100.0 µM
  growth inhibition: 97% (active)
[3]; at 1.2 µM
  growth inhibition: 14%
[3]; at 3.7 µM
  growth inhibition: 28%
[3]; [15]
  growth inhibition: 49%
[3]; at 11.0 µM
  growth inhibition: 75% (active)
[3]; at 33.0 µM
  growth inhibition: 86% (active)
[3]; [16]
  growth inhibition: 93% (active)
[3]; at 50.0 µM
  growth inhibition: 54.4%
[3]; at 100.0 µM
  growth inhibition: 86% (active)
[4]; at 1.2 µM
  growth inhibition: 14%
[4]; at 3.7 µM
  growth inhibition: 6%
[4]; [15]
  growth inhibition: 36%
[4]; at 11.0 µM
  growth inhibition: 19%
[4]; at 33.0 µM
  growth inhibition: 11%
[4]; [16]
  growth inhibition: 73% (active)
[4]; at 50.0 µM
  growth inhibition: 33.4%
[4]; at 100.0 µM
  growth inhibition: 47%
[5]; at 1.2 µM
  growth inhibition: 10%
[5]; at 3.7 µM
  growth inhibition: 6%
[5]; at 11.0 µM
  growth inhibition: 29%
[5]; at 33.0 µM
  growth inhibition: 35%
[5]; at 100.0 µM
  growth inhibition: 46%
[6]; [15]
  growth inhibition: 74% (active)
[6]; [16]
  growth inhibition: 96% (active)
[6]; at 50.0 µM
  growth inhibition: 88.4% (active)
[7]; at 1.2 µM
  growth inhibition: 2%
[7]; at 3.7 µM
  growth inhibition: 2%
[7]; at 11.0 µM
  growth inhibition: -4%
[7]; at 33.0 µM
  growth inhibition: 24%
[7]; at 100.0 µM
  growth inhibition: 31%
[8]; [15]
  growth inhibition: 24%
[8]; [16]
  growth inhibition: 79% (active)
[8]; at 50.0 µM
  growth inhibition: -30.4%
[9]; at 1.2 µM
  growth inhibition: -12%
[9]; at 3.7 µM
  growth inhibition: -25%
[9]; [15]
  growth inhibition: 10%
[9]; at 11.0 µM
  growth inhibition: -8%
[9]; at 33.0 µM
  growth inhibition: 9%
[9]; [16]
  growth inhibition: 73% (active)
[9]; at 50.0 µM
  growth inhibition: 28.2%
[9]; at 100.0 µM
  growth inhibition: 39%
[10]; at 1.2 µM
  growth inhibition: -2%
[10]; at 3.7 µM
  growth inhibition: -3%
[10]; at 11.0 µM
  growth inhibition: 11%
[10]; at 33.0 µM
  growth inhibition: 19%
[10]; at 100.0 µM
  growth inhibition: 57%
[11]; at 1.2 µM
  growth inhibition: 10%
[11]; at 3.7 µM
  growth inhibition: -1%
[11]; at 11.0 µM
  growth inhibition: 53%
[11]; at 33.0 µM
  growth inhibition: 63%
[11]; at 100.0 µM
  growth inhibition: 78% (active)
[12]; at 1.2 µM
  growth inhibition: 40%
[12]; at 3.7 µM
  growth inhibition: 64%
[12]; at 11.0 µM
  growth inhibition: 93% (active)
[12]; at 33.0 µM
  growth inhibition: 95% (active)
[12]; at 100.0 µM
  growth inhibition: 92% (active)
[13]; [15]
  growth inhibition: 36%
[13]; [16]
  growth inhibition: 92% (active)
[13]; at 50.0 µM
  growth inhibition: 48%
[14]; at 1.2 µM
  growth inhibition: -4%
[14]; at 3.7 µM
  growth inhibition: 0%
[14]; at 11.0 µM
  growth inhibition: 22%
[14]; at 33.0 µM
  growth inhibition: 39%
[14]; at 100.0 µM
  growth inhibition: 59%

— PubChem BioAssay (NCI)
